# High-throughput results: PubChem, National Center for Advancing Translational Sciences (NCATS)
# IL-1B inflam inh: qHTS for Inhibitors of Inflammasome Signaling: IL-1-beta AlphaLISA Primary Screen. THP-1 LPS/ATP IL-1B secretion, AlphaLISA, 16 h; stronger effect = lower value. activity change, % at 57.5 µM. 4.7% of 360,000 active; in the data active = activity change below about -50%; inconclusive = mostly about -30% to -49%
#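 Secreted IL-1B measured by AlphaLISA bead assay after 16 h compound exposure of THP-1 cells; compounds (final up to 57.5 uM) added 1 h before LPS (250 ng/mL) and ATP (1.25 mM) stimulation; lower signal means less secretion.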
# HT1080-NT tox: qHTS for induction of synthetic lethality in tumor cells producing 2HG: qHTS for the HT-1080-NT fibrosarcoma cell line | HT-1080-NT fibrosarcoma viability, CellTiter-Glo ATP luminescence, 48 h | Potency, µM (series often up to 46.1 µM), for the others: at the top dose activity, negative = less viability, actives largely listed as cytotoxic | 1.6% of 360,000 active;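 also: NT is the 2HG producing partner of a matched IDH1 knockdown line; potency is read from the fitted curve at half-maximal effect; 0% = DMSO-treated cells and -100% = media-only wells without cells; nearly all actives have a fitted effect of over 55% in size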
#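 Read-out is CellTiter-Glo luminescence after 10 minutes at room temperature, following 48 hours' compound treatment of HT-1080-NT cells (750 cells/well, RPMI, 5% FBS, 37 degrees C).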
# TDP1 cell noCPT: qHTS for Inhibitors of human tyrosyl-DNA phosphodiesterase 1 (TDP1): qHTS in cells in absence of CPT. 15% of 420,000 active. AID 686978, 2013. Potency, µM (doses to about 46.2 µM), without a hit: at the highest dose activity change, negative = growth inhibition, most hits filed as inhibitors. DT40 Tdp1-/- hTDP1 cells, no CPT, ATP luminescence, 48 h; also: potency is read from the fitted curve at half-maximal effect; nearly all actives have a fitted effect of over 55% in size
#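 Compound effects on proliferation are scored in DT40 Tdp1-/-;hTDP1 cells in the absence of CPT. ATP levels (CellTiter-Glo luminescence) are recorded after a ≥48 hr, 37 °C incubation.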
# HT1080 IDH1KD tx: qHTS for induction of synthetic lethality in tumor cells producing 2HG: qHTS for the HT-1080-IDH1KD cell line. HT-1080 IDH1 knockdown viability, ATP luminescence, 48 h. Potency, µM (series often up to 46.1 µM), inactives show at the top dose activity, negative = toxicity, usual class: cytotoxic. 2% of 360,000 active. AID 686971, 2013;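 also: potency is read from the fitted curve at half-maximal effect; 0% = DMSO wells and -100% = cell-free medium wells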
#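 IDH1KD HT-1080 cells, 750/well, RPMI + 5% FBS; compound pinned after 2 h settling; 48 h, 37 °C; CellTiter-Glo luminescence; % activity normalised to DMSO and no-cell wells; curves fitted, classed by r2 and efficacy.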
# DT40 TDP1 CPT: qHTS for Inhibitors of human tyrosyl-DNA phosphodiesterase 1 (TDP1): qHTS in cells in presence of CPT. 12% of 420,000 active. chicken DT40 Tdp1-/-;hTDP1 cells + 20 nM CPT, ATP luminescence, 48 h. AID 686979, 2013. Potency, µM (top dose mostly 46.2 µM), for the others: at the highest dose activity change, negative = growth inhibition, hits mostly inhibitors; also: potency is read from the fitted curve at half-maximal effect; nearly all actives have a fitted effect of over 55% in size
#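 Cell growth measured by CellTiter-Glo luminescence after a minimum 48 h, 37 C compound exposure with 20 nM CPT in Tdp1-knockout DT40 cells stably expressing hTDP1, seeded 400/well; qHTS titration format.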
# * = called active by the depositor; u = inconclusive; x = no result given; [ ] = remark or other dose. A selection: hits, their analogues and other compounds. The true share with any hit is near 19%. Unless noted, calls follow the shape of the dose curve; as a rule, active = well fitted curve in the direction sought with a large enough effect; inconclusive = small, poorly fitted or top-dose-only effect, or another doubt; inactive = no such curve, though single readings can be large; an effect the other way counts as inactive or inconclusive. Unless noted, % is scaled to controls: 0 for no effect and ±100 for the full control effect.
SMILES,IL-1B inflam inh,HT1080-NT tox,TDP1 cell noCPT,HT1080 IDH1KD tx,DT40 TDP1 CPT
O=c1cc(-c2ccccc2)[nH]c2ccccc12,92,u,0.92µM*,2.3µM*,0.52µM*
O=C(Oc1ccc(Cl)c2cccnc12)c1ccco1,64,u,u,u,u
CC(C)c1ccc(NC(=O)C2C3C=CC4(O3)C2C(=O)N(CCCN2CCCCC2)C4C(=O)NC2CCCCC2)cc1 (stereo unspecified),-26,0%,-18%,-22%,3%
CCCCCCn1nc(C(=O)OCC(=O)c2c(N)n(C)c(=O)n(C)c2=O)c2ccccc2c1=O,u,1%,18µM*,4%,21µM*
Cc1ccc(CNC(=O)c2nn(-c3ccc(Cl)cc3)nc2CO)cc1,x,x,-27%,x,4%
COc1ccccc1OCCCCNC(C)(C)C,-15,-3%,-1%,8%[9.24 µM],3%
CN(C)c1ccc(NC(=O)C[n+]2ccccc2)cc1,12,9%,8%,9%,-3%
CCC(C)(C)C1CCc2[nH]nc(C(=O)NC3CCCCC3)c2C1 (stereo unspecified),13,0%,u,7%,12µM*
COc1ccc(/C=C/C(=O)Nc2cccc(S(=O)(=O)N3CCCC3)c2)cc1OC,-27,-5%,21µM*,-21%,u
Cc1cccc(OCC(=O)N(Cc2ccco2)c2c(N)n(Cc3ccccc3)c(=O)[nH]c2=O)c1,0,6%[9.24 µM],0%,9%,-3%
C#CCOCCOCCOCCNc1nc(N2CCN(C(=O)C([C@@H](C)CC)n3cc(C(N)COC(=O)C(F)(F)F)nn3)CC2)nc(N2CCN(C(=O)[C@H](CCCCN)n3cc(C(N)[C@H](C)CC)nn3)CC2)n1 (stereo partly specified),9,5%,-1%,10%,22%
COc1cccc(CC(=O)Nc2ccc3c(c2)OC2(CCCC2)O3)c1,0,-4%,u,0%,18µM*
COC(=O)[C@@H](NC(=O)N1CCC(Cc2ccccc2)CC1)C(C)C,-6,-17%,-21%,-17%,-4%
CC(C)Oc1ccc(CNC(=O)c2cnc3sc(N4CCCCCC4)nn3c2=O)cc1,x,x,-20%,x,-13%
c1ccc(-n2nnnc2Oc2ccc(-n3ccnc3)cc2)cc1,-64*,9%,-9%,6%,-13%
N#Cc1c(-c2ccccc2)c(-c2ccccc2)n(Cc2ccco2)c1NC(=O)c1cccs1,-4,-3%,u,-3%,11µM*
CC(C)(C)CC(=O)Nc1ccc(S(=O)(=O)N2CCCC2)cc1,-2,0%,u,-30%,0%
O=C(CCCc1nc(-c2ccc(Cl)cc2)no1)Nc1cccnc1,35,-2%,15µM*,u,16µM*
COc1ccc(S(=O)(=O)Nc2ccc(Cc3ccncc3)cc2)cc1C,u,u,u,-13%,13µM*
Cc1ccc2[nH]c(C(=O)O)c(NC(=O)[C@@H]3C[C@@H]3c3ccccc3)c2c1,39,-12%,-9%,0%,-2%
CCC(CC)c1nnc(NC(=O)c2cccnc2SC)s1,17,9%,-3%,15%,-7%
CCC(CC)C(=O)c1c[nH]c(C(=O)NCc2ccncc2)c1,14,-5%,u,-2%,u
Cc1ccc(NC(=O)COc2ccc(Br)cc2CO)cc1S(=O)(=O)N1CCOCC1,-29,-4%,18µM*,-1%,u
Cc1ccccc1CN1C(=O)c2ccccc2S(=O)c2ccc(C(=O)N3CCOCC3)cc21 (stereo unspecified),x,x,0%,x,2%
CCOC(=O)/C=C1\CN(Cc2cc(OC)c(OC)c(OC)c2)S(=O)(=O)c2ccccc21,0,u,6.5µM*,-10%,10µM*
O=C(NCc1nnc(SCC(=O)N2CCCc3ccccc32)o1)c1c(F)cccc1Cl,-8,5%,-11%,1%,-29%
